The nature of assay [1]: inhibitors of TNFa-induced NFkB p65 translocation, primary screen, imaging, HUVEC, MLSMR starter and 10KST1 sets (AID 438;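 active = inhibition above 20% together with a positive visual image hit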;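 note: compound added about 3h40 before a 20 min TNFalpha stimulation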;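 for inhibition: signal is the nuclear over cytoplasmic p65 intensity ratio per well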). Conditions: HUVEC TNFa-induced p65 nuclear translocation; cell count: measured here: nuclei count (cytotoxicity indicator), at 2.08 µM; inhibition: at 2 µM, stronger effect = higher value, 0% TNFa-plus-vehicle, 100% no-TNFa wells.
Assay [2] can be described thus: inhibitors of mutant huntingtin aggregation, primary screen, imaging, exon1htt(103Q)mCFP cells, high-content imaging (AID 483;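 active = visual image review flags a hit and inhibition of aggregation exceeds 20%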;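 note: compound exposure lasted 3 days before fixation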;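 for nuclei count: percent of the per-plate median nuclei count of sample wells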). As to conditions: exon1htt(103Q)mCFP cell line, aggregate imaging, at 2 µM; inhibition of aggregation: stronger effect = higher value; nuclei count: measured here: cell count, toxicity.
A short description of assay [3]: inhibitors of E-selectin induction by TNFa, primary screen, imaging, HUVEC, immunofluorescence, MLSMR starter and 10KST1 sets (AID 487;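 active = visually confirmed hit in the image check and inhibition above 20%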;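 for inhibition: signal is fraction of cell area covered by stained E-selectin grains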;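 for nuclei count: 100% = median nuclei count of all wells on the same plate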). Conditions: HUVEC TNFalpha-induced E-selectin immunofluorescence imaging, at 2 µM; inhibition: stronger effect = higher value; nuclei count: measured here: cell number, toxicity.
In assay [4] the target is Voltage-gated potassium channel subunit beta-2 (Rattus norvegicus) (UniProt P62483). The experiment in a line: KvBeta enzyme negative modulators, primary screen, biochemical, NADPH fluorescence (AID 622;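 active = fluorescence slope higher than the sample average by over 3 SD, cut at about -0.22 in these data, passing the limit was not always enough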;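 note: slope of raw intensity against log time taken from 70 to 1610 s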). As to conditions: recombinant KvBeta, 4-cyanobenzaldehyde reduction, at 10 µM, stronger effect = higher value.
The target is the same in assay [5]. Description: KvBeta positive modulators, primary screen, biochemical, NADPH fluorescence (AID 623;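 active = NADPH fluorescence slope more negative than the mean of all samples by about 3 SD, 99.7% confidence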;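 note: fluorescence intensity change per second fitted from 20 to 320 s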). Conditions: Recombinant KvBeta, NADPH fluorescence decrease slope, 10 min; at 10 µM; stronger effect = lower value.
For assay [6], the target named is Alpha-2C adrenergic receptor (Homo sapiens) (UniProt P18825). Description: modulators of alpha2C/GIRK thallium flux, primary screen, cell-based, HEK293 alpha2C/GIRK1/2 (AID 624;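 active = fluorescence slope after compound addition differing from the mean of all screened samples at 99.7% confidence, in either direction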;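 note: slope of fluorescence ratio to pre-addition baseline per second over 15 to 24 s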). As to conditions: thallium flux BTC fluorescence, at 10 µM, actives lie on both sides.
Assay [7] in a line: inhibitors of Sendai virus-induced IRF3 signaling, primary screen, TLR/RLR signaling modifier project, cell-based, Sendai virus stimulus, luciferase, 10K MLSCN set (AID 602276).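 Note: firefly luciferase from ISG56 promoter only with Renilla not read in this screen; 0% = Sendai virus plus DMSO and 100% = medium plus DMSO without virus.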 Conditions: HEK293 RL24 IRF3 luciferase reporter, at 10 µM, stronger effect = higher value.
The nature of assay [8]: inhibitors of poly I:C-induced TLR3 signaling, primary screen, cell-based, poly I:C stimulus, luciferase, 10K MLSCN set (AID 602277;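 active = inhibition of the reporter signal at or above 50%; inactive = inhibition below 50%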). As to conditions: HEK293-TLR3 RL24 IRF3 luciferase reporter, at 10 µM, stronger effect = higher value. (Reporter assays use an easily measured gene product as a stand-in for the process of interest.)

14 molecules from PubChem BioAssay can be followed below.

Calls of active or inactive are those of the source.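 Rule for the calls, unless noted: active = inhibition at or above 50% at 10 µM; inactive = inhibition below 50%.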

Chain of Alpha-2C adrenergic receptor (Homo sapiens) (P18825 whole entry, looked up): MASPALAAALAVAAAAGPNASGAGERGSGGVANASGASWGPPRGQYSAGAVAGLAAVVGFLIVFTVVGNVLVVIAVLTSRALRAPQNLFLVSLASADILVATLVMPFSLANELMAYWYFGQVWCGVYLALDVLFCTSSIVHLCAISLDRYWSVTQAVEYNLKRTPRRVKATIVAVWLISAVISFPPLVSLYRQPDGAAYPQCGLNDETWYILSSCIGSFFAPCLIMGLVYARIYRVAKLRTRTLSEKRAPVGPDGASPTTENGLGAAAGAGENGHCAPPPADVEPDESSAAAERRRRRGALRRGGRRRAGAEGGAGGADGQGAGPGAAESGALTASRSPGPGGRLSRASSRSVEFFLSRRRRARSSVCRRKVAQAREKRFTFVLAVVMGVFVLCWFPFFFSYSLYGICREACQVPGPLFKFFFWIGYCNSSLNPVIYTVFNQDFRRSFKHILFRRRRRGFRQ
Chain of Voltage-gated potassium channel subunit beta-2 (Rattus norvegicus) (P62483 whole entry, looked up): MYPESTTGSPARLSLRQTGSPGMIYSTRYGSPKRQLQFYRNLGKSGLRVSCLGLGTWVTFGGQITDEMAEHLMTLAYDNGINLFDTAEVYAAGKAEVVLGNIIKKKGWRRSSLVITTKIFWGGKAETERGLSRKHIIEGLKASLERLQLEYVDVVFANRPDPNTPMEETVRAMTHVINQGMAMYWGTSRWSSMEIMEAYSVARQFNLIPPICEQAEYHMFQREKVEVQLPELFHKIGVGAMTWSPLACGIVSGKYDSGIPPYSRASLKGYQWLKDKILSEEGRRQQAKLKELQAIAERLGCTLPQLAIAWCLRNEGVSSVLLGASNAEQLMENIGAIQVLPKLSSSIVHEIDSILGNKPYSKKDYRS

As to `CCc1cccc(NC(=O)CCc2nc(-c3cccs3)no2)c1`, in assay [1], the cell count amounted to 681. Further, the inhibition in assay [1] is 11.3% (inactive); in assay [3] it was 7.6% (inactive); in assay [7] it was -5.35% (inactive); in assay [8], 18.5% (inactive). For the same molecule, in assay [2], the inhibition of aggregation is -7.6% (inactive). Besides, the figures for the nuclei count in assay [2] and in assay [3] were 106% and 114%, respectively. The fluorescence slope in assay [4] is -0.531 (inactive). Besides, the NADPH fluorescence slope in assay [5] is -2.7e-05 (inactive). In addition, the slope in assay [6] was 0.00567 (inactive).

With `Cn1c(-c2ccc(F)cc2)cnc1SCC(=O)Nc1ccccc1N1CCOCC1`, the cell count in assay [1] was 458. Also, the inhibition in assay [1] is 1.4% (inactive); in assay [3] it was -76.1% (inactive); in assay [7] it was -29.2% (inactive); in assay [8] it was -99% (inactive). The inhibition of aggregation in assay [2] was 53.7% (active). Moreover, the figures for the nuclei count in assay [2] and in assay [3] were 63.3% and 90.4%, respectively. Further, in assay [4], the fluorescence slope is -0.31 (inactive). Further, the NADPH fluorescence slope in assay [5] was -2.7e-05 (inactive). In addition, the slope in assay [6] is 0.00572 (inactive).

`COc1ccccc1NCN1C(=O)CCC1=O`: the cell count in assay [1] stood at 710. For the same molecule, the inhibition in assay [1] is 5.4% (inactive); in assay [3], -32.2% (inactive); in assay [7] it was 13.3% (inactive); in assay [8] it was 26.9% (inactive). In addition, the inhibition of aggregation in assay [2] is -0.4% (inactive). Also, the nuclei count in assay [2] stood at 97.3%; in assay [3], 104%. In addition, in assay [4], the fluorescence slope is -0.551 (inactive). For the same molecule, the NADPH fluorescence slope in assay [5] is -2.5e-05 (inactive). The slope in assay [6] is 0.00722 (inactive).

`CCOC(=O)c1cc(C)sc1N1C(=O)C2C3C=CC(C3)C2C1=O` (centres undefined): the cell count in assay [1] stood at 223. Besides, the inhibition in assay [1] is 3.3% (inactive); in assay [3], -37% (inactive); in assay [7], 16.2% (inactive); in assay [8], 15.2% (inactive). For the same molecule, the inhibition of aggregation in assay [2] was -17.4% (inactive). Besides, the nuclei count was 97.5% in assay [2] and 138% in assay [3]. Further, in assay [4], the fluorescence slope is -0.543 (inactive). Moreover, the NADPH fluorescence slope in assay [5] is -8.1e-05 (inactive). The slope in assay [6] was 0.00512 (inactive).

For `COc1ccc(NC(=O)CSc2nnc(Cc3cccn3C)n2-c2ccc(F)cc2)cc1`, in assay [1], the cell count worked out at 576. For the same molecule, the inhibition in assay [1] is 1.1% (inactive); in assay [3], -72.7% (inactive); in assay [7], 15% (inactive); in assay [8] it was 18.7% (inactive). In assay [2], the inhibition of aggregation was -14.5% (inactive). Also, the nuclei count turned out to be 23.2% in assay [2] and 112% in assay [3]. In addition, in assay [4], the fluorescence slope was -0.577 (inactive). Also, the NADPH fluorescence slope in assay [5] was 1.2e-05 (inactive). Moreover, the slope in assay [6] was 0.00735 (inactive).

Regarding `O=S1(=O)N=C(Nc2nc3c(s2)CCCC3)c2ccccc21`, the cell count in assay [1] was 319. Besides, the inhibition was -4.2% (inactive) in assay [1], -33.1% (inactive) in assay [3], -62.5% (inactive) in assay [7] and -97.7% (inactive) in assay [8]. The inhibition of aggregation in assay [2] is 5% (inactive). In addition, the nuclei count in assay [2] is 102%; in assay [3], 111%. The fluorescence slope in assay [4] is -0.468 (inactive). Moreover, the NADPH fluorescence slope in assay [5] is 5.2e-05 (inactive). Also, the slope in assay [6] is 0.00562 (inactive).

On to `Cc1ccc(C)c2[nH]c(=O)c(CN(CCN3CCCC3)C(=O)Nc3cccc(Cl)c3)cc12`, for which, in assay [1], the cell count was found to be 562. Also, the inhibition was -4.7% (inactive) in assay [1], -35.9% (inactive) in assay [3], -139% (inactive) in assay [7] and 78.9% (active) in assay [8]. In addition, the inhibition of aggregation in assay [2] was 13.8% (inactive). Further, the nuclei count in assay [2] is 67.7%; in assay [3], 94.3%. Further, the fluorescence slope in assay [4] was -0.544 (inactive). Besides, the NADPH fluorescence slope in assay [5] is -6.8e-05 (inactive). Also, in assay [6], the slope is 0.00448 (inactive).

With `N#CC1=C(N)C(C#N)(C#N)[C@H](c2ccsc2)[C@H]2COCC=C12`, in assay [1], the cell count amounted to 337. Besides, the inhibition in assay [1] is 5.5% (inactive); in assay [3], 8.2% (inactive); in assay [7], 16.8% (inactive); in assay [8], 25.2% (inactive). The inhibition of aggregation in assay [2] was 1.7% (inactive). The nuclei count in assay [2] worked out at 98.1%; in assay [3], 93.1%. The fluorescence slope in assay [4] is -0.538 (inactive). For the same molecule, in assay [5], the NADPH fluorescence slope is 2.1e-05 (inactive). Further, in assay [6], the slope was 0.00495 (inactive).

With `CCOC(=O)N1CCN(c2c(N3CCc4ccccc4C3)c(=O)c2=O)CC1`, in assay [1], the cell count is 558. For the same molecule, the inhibition in assay [1] was 1.2% (inactive); in assay [3] it was -46.4% (inactive); in assay [7], 10.9% (inactive); in assay [8] it was 16.4% (inactive). For the same molecule, in assay [2], the inhibition of aggregation is 13.2% (inactive). For the same molecule, the nuclei count was determined as 102% in assay [2] and 122% in assay [3]. In addition, the fluorescence slope in assay [4] was -0.538 (inactive). Moreover, in assay [5], the NADPH fluorescence slope was -2.6e-05 (inactive). Also, the slope in assay [6] was 0.00721 (inactive).

Consider `Cc1nc2ccccc2c2c1C(=O)N(CCC1=CCCCC1)C2=O`, for which the cell count in assay [1] came out at 410. Further, the inhibition in assay [1] was 1.6% (inactive); in assay [3], -54.2% (inactive); in assay [7], 11.5% (inactive); in assay [8], 42.1% (inactive). Besides, in assay [2], the inhibition of aggregation was -3.7% (inactive). Further, the figures for the nuclei count in assay [2] and in assay [3] were 74.1% and 108%, respectively. Moreover, the fluorescence slope in assay [4] is -0.407 (inactive). The NADPH fluorescence slope in assay [5] is -4.4e-05 (inactive). In addition, the slope in assay [6] was 0.00396 (inactive).

In the case of `COc1ccc(S(=O)(=O)N2CCC(C(=O)Nc3c(F)cccc3F)CC2)cc1`, in assay [1], the cell count came out at 741. Besides, the inhibition was -9.2% (inactive) in assay [1], -55.4% (inactive) in assay [3], -10.2% (inactive) in assay [7] and 1.61% (inactive) in assay [8]. Further, the inhibition of aggregation in assay [2] is 7% (inactive). The results for the nuclei count in assay [2] and in assay [3] were 108% and 126%, respectively. The fluorescence slope in assay [4] is -0.392 (inactive). For the same molecule, the NADPH fluorescence slope in assay [5] is 3.8e-05 (inactive). Further, in assay [6], the slope was 0.00504 (inactive).

Consider `CCOC(=O)c1[nH]c(C)c(C(=O)N2CCN(C(=O)c3ccco3)CC2)c1C`, for which the cell count in assay [1] was 780. The inhibition in assay [1] is -13.4% (inactive); in assay [3], -102% (inactive); in assay [7], 16.8% (inactive); in assay [8], 18.7% (inactive). Besides, the inhibition of aggregation in assay [2] was 2.2% (inactive). Also, the nuclei count was found to be 110% in assay [2] and 101% in assay [3]. Moreover, the fluorescence slope in assay [4] is -0.5 (inactive). Also, the NADPH fluorescence slope in assay [5] is 1.2e-05 (inactive). In assay [6], the slope was 0.00532 (inactive).

Turning to `N#CC1=C(SCC(=O)c2cc3ccccc3oc2=O)NC(=O)C(C#N)C12CCCC2` (centres undefined), the cell count in assay [1] was determined as 639. The inhibition in assay [1] is -36.2% (inactive); in assay [3], -47.7% (inactive); in assay [7], 23% (inactive); in assay [8], 31.4% (inactive). Besides, in assay [2], the inhibition of aggregation was 14.2% (inactive). Besides, the nuclei count amounted to 104% in assay [2] and 123% in assay [3]. Besides, the fluorescence slope in assay [4] was -0.493 (inactive). Further, in assay [5], the NADPH fluorescence slope was -5.2e-05 (inactive). In assay [6], the slope is 0.00421 (inactive).

Turning to `Cc1c(C(=O)NCc2ccccn2)sc2nc(-c3ccc(F)cc3)cn12`, the cell count in assay [1] worked out at 482. Also, the inhibition is -5.5% (inactive) in assay [1], 10.9% (inactive) in assay [3], 17.6% (inactive) in assay [7] and -13.7% (inactive) in assay [8]. In addition, the inhibition of aggregation in assay [2] is -10% (inactive). Further, the nuclei count in assay [2] was found to be 61.1%; in assay [3], 104%. Further, the fluorescence slope in assay [4] was -0.502 (inactive). Also, in assay [5], the NADPH fluorescence slope is 1.3e-05 (inactive). For the same molecule, the slope in assay [6] is 0.00621 (inactive).

The term inhibition denotes the drop in the measured response relative to a control, in per cent.
